# Results: PubChem BioAssay (NCATS)
# Records with an inconclusive call do not appear. Entries that show only a call come without a potency. The source made the active and inactive calls. Calls come from the whole dose curve; as a rule, active = well fitted curve in the direction sought with a large enough effect; inconclusive = small, poorly fitted or top-dose-only effect, or another doubt; inactive = no such curve, though single readings can be large; an effect the other way counts as inactive or inconclusive. *1 amine or outer side, *2 acyl side, *3 side chain or, on linkers, in order; H or OH if unused. Where a SMILES comes first, the peptide text is derived from it. Bridges are numbered along the chain shown (N, C = ends). Roman numbers before positions name the chains, in order. [ ]: non-standard residue; d: D form. ξ: configuration not given here. Actinocin(9to1) = Cc1c2oc3c(C)ccc(C(=O)[*:1])c3nc-2c(C(=O)[*:2])c(N)c1=O; ξNMeV = CNC(C(=O)O)C(C)C; ξV = CC(C)C(N)C(=O)O; Sar = CNCC(=O)O
# Legend:
# [1] = test system: Zika virus NS2B-NS3 protease (linked construct); test: Primary screen NINDS Rhodamine qHTS for Zika virus inhibitors (AID 1347160); note: nearly all actives have a fitted effect of over 55% in size
# Method in brief: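 In 10 mM Tris-HCl pH 8.0 containing 0.01% Tween 20, linked NS2B-NS3 protease (25 nM final) is exposed to test compounds for 15 min. Cleavage of 1.5 microM Rhodamine110 substrate is tracked by fluorescence over 15 min.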
# [2] = test system: Zika virus NS2B-NS3 protease (unlinked complex); test: Primary screen GU Rhodamine qHTS for Zika virus inhibitors: Unlinked NS2B-NS3 protease assay (AID 1347159); note: nearly all actives have a fitted effect of over 60% in size
# Method in brief: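 Percent inhibition derives from the 15-min fluorescence change (ex 480, em 540 nm), normalized to no-enzyme and no-inhibitor wells. Reactions contained 25 nM NS2B-NS3 complex and 1.5 microM substrate in 10 mM Tris-HCl pH 8.0.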
# [3] = target: Lysine-specific demethylase 5B (Homo sapiens) (UniProt Q9UGL1); test: Optimization screen for KDM5B Histone Demethylases FDH coupled qHTS against the LOPAC library (AID 1347166)
# Method in brief: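 KDM5BDeltaAP (200nM final) preincubated 10 min with compound, then 12.5uM H3K4Me3, 25uM a-ketoglutarate, ascorbate, Fe(II), NAD+ and FDH added; 50mM HEPES pH 7.5, 0.01% Tween-20. NADH fluorescence (340/450 nm) change over 30 min, room temperature.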
# [4] = Vero cells viability qHTS for Zika virus inhibitors (AID 1347167)
# Method in brief: (§1)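 Cells seeded at 2.5 x 10^5 cells/mL in DMEM with 4% FBS and attached overnight at 37 degrees C, then exposed to compound for 24 to 48 hours. Viability read as ATP content by CellTiter Glo luminescence.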
# [5] = HepG2 cells viability qHTS for Zika virus inhibitors (AID 1347168)
# Method in brief: as §1
# [6] = Tertiary RLuc qRT-PCR qHTS assay for Zika virus inhibitors (AID 1347169); note: potency is the fitted concentration of half-maximal effect; nearly all actives have a fitted effect of over 55% in size
# Method in brief: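 Inhibition of ZIKV-RLuc replication in Vero cells, read as Renilla luminescence 1-1.5 hrs after live-cell substrate addition, following 48-72 hrs infection at MOI 1-2 in presence of compound.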
# Sequence of Lysine-specific demethylase 5B (Homo sapiens) (Q9UGL1 whole entry, looked up): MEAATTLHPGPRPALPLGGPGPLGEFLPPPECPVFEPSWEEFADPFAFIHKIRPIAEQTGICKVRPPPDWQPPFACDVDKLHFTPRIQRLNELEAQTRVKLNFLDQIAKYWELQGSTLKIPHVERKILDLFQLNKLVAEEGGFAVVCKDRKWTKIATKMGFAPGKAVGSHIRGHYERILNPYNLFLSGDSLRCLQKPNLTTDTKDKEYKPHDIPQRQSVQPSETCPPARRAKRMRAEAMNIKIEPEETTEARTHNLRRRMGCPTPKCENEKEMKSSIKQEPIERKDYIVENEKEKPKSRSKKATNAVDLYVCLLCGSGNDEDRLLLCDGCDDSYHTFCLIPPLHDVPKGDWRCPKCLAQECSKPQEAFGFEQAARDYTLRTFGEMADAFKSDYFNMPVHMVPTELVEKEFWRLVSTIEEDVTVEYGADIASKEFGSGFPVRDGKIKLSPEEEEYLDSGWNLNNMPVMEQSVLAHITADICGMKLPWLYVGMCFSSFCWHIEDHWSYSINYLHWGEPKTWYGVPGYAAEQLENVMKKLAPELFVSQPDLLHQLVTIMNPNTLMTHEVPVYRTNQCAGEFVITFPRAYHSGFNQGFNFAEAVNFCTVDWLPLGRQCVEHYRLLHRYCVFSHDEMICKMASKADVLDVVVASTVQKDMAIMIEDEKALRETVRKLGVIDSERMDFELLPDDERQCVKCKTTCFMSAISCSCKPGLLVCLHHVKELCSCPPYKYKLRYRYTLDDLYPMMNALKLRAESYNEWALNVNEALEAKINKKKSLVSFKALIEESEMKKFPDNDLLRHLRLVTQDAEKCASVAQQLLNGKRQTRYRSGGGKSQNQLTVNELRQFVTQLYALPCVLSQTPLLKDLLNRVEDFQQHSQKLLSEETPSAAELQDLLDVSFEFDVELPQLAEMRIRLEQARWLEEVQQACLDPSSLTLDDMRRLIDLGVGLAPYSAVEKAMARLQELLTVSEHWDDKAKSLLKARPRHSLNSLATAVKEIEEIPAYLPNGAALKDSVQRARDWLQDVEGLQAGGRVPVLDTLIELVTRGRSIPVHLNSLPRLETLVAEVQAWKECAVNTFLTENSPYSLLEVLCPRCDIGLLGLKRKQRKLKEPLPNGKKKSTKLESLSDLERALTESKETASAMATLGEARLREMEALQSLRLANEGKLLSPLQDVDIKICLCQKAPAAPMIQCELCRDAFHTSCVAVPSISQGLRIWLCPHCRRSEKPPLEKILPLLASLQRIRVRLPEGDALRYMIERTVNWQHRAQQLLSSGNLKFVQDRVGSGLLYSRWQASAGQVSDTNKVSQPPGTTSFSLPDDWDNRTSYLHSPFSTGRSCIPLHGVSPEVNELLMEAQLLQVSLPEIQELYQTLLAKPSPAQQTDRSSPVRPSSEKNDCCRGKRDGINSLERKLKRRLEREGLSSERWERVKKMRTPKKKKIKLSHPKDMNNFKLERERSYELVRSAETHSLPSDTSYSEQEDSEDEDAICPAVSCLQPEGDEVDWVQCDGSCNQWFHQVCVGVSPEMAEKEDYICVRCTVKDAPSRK
structure (smiles),measurement,setting,value
COc1ccc([C@@H]2N[C@H](C(=O)O)Cc3c2[nH]c2ccccc32)cc1CN1CCN(c2ccccc2F)CC1,Potency,[1],inactive
C/C=C(\C)C(=O)O[C@H]1[C@@H](O[C@]2(COC(=O)CC(C)C)O[C@H](COC(=O)C(C)C)[C@@H](OC(C)=O)[C@@H]2O)O[C@H](COC(C)=O)[C@@H](O)[C@@H]1O,Potency,[1],inactive
CC1(C)CC[C@]2(C(=O)O)CC[C@]3(C)C(=CCC4[C@@]5(C)CCC(O[C@@H]6OC[C@H](O)[C@H](O)[C@H]6O[C@@H]6O[C@H](CO)[C@@H](O)[C@H](O)[C@H]6O)[C@@](C)(CO)C5CC[C@]43C)[C@@H]2C1 (stereo partly drawn),Potency,[1],inactive
CC(=O)C1CCC2(C)C3=C(CCC12C)C1(C)CCC(=O)C(C)(C)C1CC3 (stereo not drawn),Potency,[1],inactive
CC1CCC2(C(=O)OC3OC(CO)C(O)C(O)C3O)CCC3(C(=O)O)C(=CCC4C5(C)CCC(OC6OC(C)C(O)C(O)C6O)C(C)(C)C5CCC43C)C2C1C (stereo not drawn),Potency,[1],inactive
CC1CCC2(O1)C(C)(C)CC(O[C@@H]1O[C@H](CO[C@@H]3OC[C@](O)(CO)[C@H]3O)[C@@H](O)[C@H](O)[C@H]1O)CC2(C)O (stereo partly drawn),Potency,[1],inactive
COC(=O)C1C(c2ccc(O)cc2)C(C(=O)OC)C1c1ccc(O)cc1 (stereo not drawn),Potency,[1],inactive
CC(C)N(C[C@H]1O[C@@H](n2cnc3c(N)ncnc32)[C@H](O)[C@@H]1O)C1CC(CCc2nc3ccc(C(C)(C)C)cc3[nH]2)C1 (stereo partly drawn),Potency,[2],inactive
same,Potency,[1],inactive
CN1Cc2c(N)cccc2C(c2ccccc2)C1 (stereo not drawn),outcome,[3],inactive
"Cc1c2oc3c(C)ccc(C(=O)N[C@@H]4C(=O)NC(C(C)C)C(=O)N5CCC[C@H]5C(=O)N(C)CC(=O)N(C)C(C(C)C)C(=O)O[C@@H]4C)c3nc-2c(C(=O)N[C@@H]2C(=O)NC(C(C)C)C(=O)N3CCC[C@H]3C(=O)N(C)CC(=O)N(C)C(C(C)C)C(=O)O[C@@H]2C)c(N)c1=O (stereo partly drawn) (I: T[ξV]P[Sar][ξNMeV] / II: T[ξV]P[Sar][ξNMeV]; ester I:1-I:C, II:1-II:C; linker I:N-II:N via Actinocin(9to1))",outcome,[4],inactive
same,outcome,[5],inactive
same,Potency,[6],208 nM (active)
